Drawing on PubChem BioAssay (NCATS), this text covers outcome and Potency for ten compounds.

Each structure is given as a SMILES string. Records with an inconclusive call do not appear. Values without a mark were called inactive. Active and inactive are the calls of the source. Unless noted, the call rests on the fitted dose curve; in most records, active means well fitted curve in the direction sought with a large enough effect; inconclusive means small, poorly fitted or top-dose-only effect, or another doubt; inactive means no such curve, though single readings can be large; an effect the other way counts as inactive or inconclusive.

Assay [1] addresses ATP-dependent 6-phosphofructokinase (Trypanosoma brucei brucei) (UniProt O15648). The experiment in a line: qHTS Assay to Find Inhibitors of T. brucei phosphofructokinase: hit validation (AID 492961).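 Further: luminescence reports ADP formed as PFK phosphorylates fructose-6-phosphate with ATP.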 The conditions noted are these: T. brucei PFK, ADP-Glo luminescence; series mostly up to 51.4 µM. Put shortly: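 PFK 1.25 nM, F6P 0.5 mM, ATP 0.1 mM, MgCl2 5 mM, 0.1 M TEA pH 8.0, Tween20 0.01%, BSA 0.1%; 45 min RT. ADP-Glo two-step detection, luminescence. qHTS titration; curve fitting with curve-class categorization.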

Assay [2] is described as follows: S16 Schwann cell viability assay (CellTiter-Glo assay) (AID 624031). Further: nearly all actives have a fitted effect of over 70% in size. Further: potency means the concentration at half of the fitted maximal effect. The conditions noted are these: S16 rat Schwann cells viability, 24 h; series mostly up to 57.5 µM. Put shortly:
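Parental S16 cells, 24 h compound, 37 °C. ATP-luminescence viability; DMSO = 0% activity, empty wells as reference; curves classified by fit quality and efficacy.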
In general terms: Cellular ATP, detected with luciferase, serves as a proxy for viable cell number.

For another assay, the system named is FAB9. The experiment in a line: qHTS profiling for inhibitors of Plasmodium falciparum proliferation (AID 504749). Further: nearly all actives have a fitted effect of over 60% in size. Further: potency means the concentration at half of the fitted maximal effect. The conditions noted are these: P. falciparum in erythrocytes, SYBR Green DNA, 72 h; series mostly up to 28.7 µM. In a few lines:
(§1)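 Parasite proliferation within erythrocytes, 72 h exposure. Endpoint: SYBR Green I fluorescence after overnight lysis at room temperature. Controls: 0.29 uM artemisinin, DMSO.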

For the next assay, the system named is PC49. Described as above. The following applies: P. falciparum in erythrocytes, SYBR Green DNA, 72 h; series mostly up to 28.7 µM. In a few lines:
as §1

The target of assay [3] is Estrogen receptor (Homo sapiens) (UniProt P03372). The experiment in a line: qHTS assay for small molecule agonists of estrogen receptor alpha signaling (AID 588514; calls by dose curve; further: nearly all actives have a fitted effect of over 70% in size). The following applies: ER-alpha-UAS-bla HEK293, beta-lactamase ratio, 18 h; series mostly up to 76.8 µM. In a few lines:
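ER-alpha-UAS-bla GripTite HEK293 cells, 5000/well in 2% charcoal/dextran-stripped FBS medium, treated with compound titrations 18 h at 37 C. CCF4 beta-lactamase read by fluorescence after 2 h RT; normalised to 20 nM 17-beta-estradiol (100%) and DMSO (0%), Hill fit for EC50 and efficacy.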

Assay [4] is described as follows: Cell Viability - LYMP2-004 (AID 966). Further: nearly all actives have a fitted effect of over 65% in size. The conditions noted are these: LYMP2-004 lymphoblastoid cell viability, qHTS; series mostly up to 92.2 µM. Put shortly:
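Lymphoblastoid LYMP2-004 cells, 2500 per well, were preincubated for 5 hr and then treated with compound for 24 h at 37 C in complete medium. Viability was read as cellular ATP by CellTiter-Glo luminescence, and AC50 values were taken from Hill fits to concentration-response data.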
Background: In qHTS, concentration-response curves come from the screen itself.

Assay [5] in a line: Cell Viability - LYMP2-013 (AID 970). Further: nearly all actives have a fitted effect of over 55% in size. The conditions noted are these: LYMP2-013 lymphoblastoid cells viability; series mostly up to 92.2 µM. In a few lines: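 Human lymphoblastoid LYMP2-013 cells, 2500/well, treated 24 h at 37 C in complete medium; viability as intracellular ATP by CellTiter-Glo luminescence after 30 min. AC50 from Hill fits of qHTS concentration-response.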

The target of assay [6] is Estrogen receptor (Homo sapiens) (UniProt P03372). The experiment in a line: qHTS assay for small molecule antagonists of estrogen receptor alpha signaling (AID 588513; active means well fitted curve in the direction sought with a large enough effect in the signal ratio, with a control signal flat, not every such curve was filed as active; the % refers to the signal ratio). The conditions noted are these: ER-alpha-UAS-bla HEK293, beta-lactamase ratio, antagonist mode; series mostly up to 76.9 µM. Put shortly: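 Beta-lactamase reporter, antagonist mode, HEK 293 GripTite cells; 0.5nM E2 stimulus, 18 h, 37 C; CCF4 dye 2 h RT; fluorescence. IC50 and efficacy from Hill fits, normalized to E2 and DMSO.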
Sequence of Estrogen receptor (Homo sapiens) (P03372 whole entry, looked up): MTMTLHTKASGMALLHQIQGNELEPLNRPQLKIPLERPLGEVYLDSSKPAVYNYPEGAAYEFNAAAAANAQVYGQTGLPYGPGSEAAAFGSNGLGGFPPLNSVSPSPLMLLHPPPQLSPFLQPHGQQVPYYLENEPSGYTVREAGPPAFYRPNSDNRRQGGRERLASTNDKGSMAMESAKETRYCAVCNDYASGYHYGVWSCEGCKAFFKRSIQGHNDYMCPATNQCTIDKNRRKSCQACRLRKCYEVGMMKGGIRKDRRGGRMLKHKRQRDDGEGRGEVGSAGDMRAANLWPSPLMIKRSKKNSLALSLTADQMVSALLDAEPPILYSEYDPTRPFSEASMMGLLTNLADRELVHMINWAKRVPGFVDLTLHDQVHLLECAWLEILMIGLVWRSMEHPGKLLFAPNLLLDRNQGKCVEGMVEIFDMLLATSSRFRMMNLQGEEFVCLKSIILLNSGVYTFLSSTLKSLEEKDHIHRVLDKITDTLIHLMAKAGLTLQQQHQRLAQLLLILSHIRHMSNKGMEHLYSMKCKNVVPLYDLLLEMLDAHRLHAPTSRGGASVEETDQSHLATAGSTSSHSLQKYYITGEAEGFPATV

In assay [7] the target is Vitamin D3 receptor (Homo sapiens) (UniProt P11473). The experiment in a line: qHTS assay for small molecule antagonists of vitamin D receptor signaling (AID 588541; calls by dose curve;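 further: receptor activated by calcitriol during compound treatment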). The conditions noted are these: HEK293T VDR-UAS-bla, beta-lactamase ratio, antagonist mode; series mostly up to 76.7 µM. In a few lines: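 VDR-UAS-bla HEK293T cells (2000/well, 2% charcoal-stripped FBS) were treated with titrated compounds plus 1-alpha,25-dihydroxyvitamin D3 (50 nM or 3 nM final) for 16 h at 37 C. CCF4 beta-lactamase fluorescence was read; Hill fits gave IC50.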
Sequence of Vitamin D3 receptor (Homo sapiens) (P11473 whole entry, looked up): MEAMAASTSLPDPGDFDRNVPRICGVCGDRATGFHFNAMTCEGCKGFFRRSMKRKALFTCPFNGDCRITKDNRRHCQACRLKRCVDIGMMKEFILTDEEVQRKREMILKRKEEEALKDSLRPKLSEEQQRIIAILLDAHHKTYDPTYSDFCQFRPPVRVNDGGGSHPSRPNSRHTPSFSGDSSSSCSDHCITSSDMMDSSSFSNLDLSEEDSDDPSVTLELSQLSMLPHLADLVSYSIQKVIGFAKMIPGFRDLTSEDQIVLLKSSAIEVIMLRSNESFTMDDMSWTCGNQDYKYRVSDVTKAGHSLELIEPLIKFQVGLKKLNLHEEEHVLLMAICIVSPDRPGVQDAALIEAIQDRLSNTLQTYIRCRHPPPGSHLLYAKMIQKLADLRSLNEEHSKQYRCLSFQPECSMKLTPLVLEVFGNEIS

Assay [8] shares this target. The experiment in a line: qHTS assay for small molecule agonists of vitamin D receptor signaling (AID 588543; calls by dose curve). The following applies: HEK293T VDR-UAS-bla, beta-lactamase ratio, 16 h; series mostly up to 76.8 µM. Put shortly: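 β-lactamase reporter, VDR-UAS-bla HEK293T, agonist mode. Cells plated 5 h at 37 °C, compound titration 16 h at 37 °C, CCF4 dye 2 h RT, ratio 460/530 nm. Hill fit → EC50, efficacy vs 50 nM 1α,25-(OH)2D3.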

The subject of a further assay is 3D7. The experiment in a line: qHTS profiling for inhibitors of Plasmodium falciparum proliferation (AID 504749). Further: nearly all actives have a fitted effect of over 60% in size. Further: potency means the concentration at half of the fitted maximal effect. The following applies: P. falciparum in erythrocytes, SYBR Green DNA, 72 h; series mostly up to 28.7 µM. In a few lines: as §1
The next assay relates to CP185. Described as above. The conditions noted are these: P. falciparum in erythrocytes, SYBR Green DNA, 72 h; series mostly up to 28.7 µM. Put shortly: as §1
The next assay relates to CP250. Described as above. The following applies: P. falciparum in erythrocytes, SYBR Green DNA, 72 h; series mostly up to 28.7 µM. Put shortly:
as §1

The test system of another assay is TAB113. Described as above. The conditions noted are these: P. falciparum in erythrocytes, SYBR Green DNA, 72 h; series mostly up to 28.7 µM. Put shortly:
as §1

The next assay has as its system P93_24. The assay is described as above. The conditions noted are these: P. falciparum in erythrocytes, SYBR Green DNA, 72 h; series mostly up to 28.7 µM. In a few lines: as §1
A short description of assay [9]: Cell Viability - BJ (AID 421; calls by dose curve;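 further: potency means the concentration at half of the fitted maximal effect; cells exposed to compound for 40 hours at 37 °C before readout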). The conditions noted are these: BJ fibroblast viability, qHTS. In a few lines: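 Cytotoxicity as drop in intracellular ATP (CellTiter-Glo, 20 min RT) after 40 hr compound exposure of BJ fibroblasts at 37 °C. Titrations scaled between DMSO and 100 uM tamoxifen, Hill-fitted for AC50.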
Assay [10] is described as follows: Cell Viability - LYMP2-009 (AID 968). Further: nearly all actives have a fitted effect of over 55% in size. The conditions noted are these: LYMP2-009 lymphoblastoid cell viability; series mostly up to 92.2 µM.
A short description of assay [11]: Cell Viability - LYMP2-016 (AID 984).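 Further: cells exposed to compound for 24 hours at 37 °C; nearly all actives have a fitted effect of over 55% in size.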 The following applies: LYMP2-016 lymphoblastoid cell viability, qHTS; series mostly up to 92.2 µM. Put shortly: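 qHTS, 1536-well: 2500 LYMP2-016 cells/well, 5 hr 37 C, compound added, 24 hr 37 C, CellTiter-Glo 30 min RT, luminescence. Tetraoctylammonium bromide positive control. AC50 via Hill fit.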
A short description of assay [12]: qHTS assay for small molecule agonists of the antioxidant response element (ARE) signaling pathway (AID 651741; active means well fitted activation curve with a large enough effect in the signal ratio; the % refers to the signal ratio). The following applies: HepG2 ARE-bla reporter, beta-lactamase FRET ratio, 16 h; series mostly up to 96 µM. In a few lines: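 Compounds in DMSO are pinned onto HepG2 ARE-bla cells (2,000/well) that were preincubated 5 h; plates stay 16 h at 37 C, then beta-lactamase activity is detected with LiveBLAzer B/G substrate by fluorescence.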

Assay [13] can be described thus: qHTS assay for small molecule disruptors of the mitochondrial membrane potential - 1 hr assay (AID 651754; calls by dose curve; further: nearly all actives have a fitted effect of over 35% in size). The following applies: series mostly up to 92.2 µM. Put shortly:
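HepG2 cells, attached overnight, were exposed to compound for 1 hr at 37C, then stained 30 min with a potentiometric dye. Ratio of red aggregate (590nm) to green monomer (535nm) fluorescence reports membrane potential; collapse shifts signal toward green.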

Sequence of ATP-dependent 6-phosphofructokinase (Trypanosoma brucei brucei) (O15648 whole entry, looked up): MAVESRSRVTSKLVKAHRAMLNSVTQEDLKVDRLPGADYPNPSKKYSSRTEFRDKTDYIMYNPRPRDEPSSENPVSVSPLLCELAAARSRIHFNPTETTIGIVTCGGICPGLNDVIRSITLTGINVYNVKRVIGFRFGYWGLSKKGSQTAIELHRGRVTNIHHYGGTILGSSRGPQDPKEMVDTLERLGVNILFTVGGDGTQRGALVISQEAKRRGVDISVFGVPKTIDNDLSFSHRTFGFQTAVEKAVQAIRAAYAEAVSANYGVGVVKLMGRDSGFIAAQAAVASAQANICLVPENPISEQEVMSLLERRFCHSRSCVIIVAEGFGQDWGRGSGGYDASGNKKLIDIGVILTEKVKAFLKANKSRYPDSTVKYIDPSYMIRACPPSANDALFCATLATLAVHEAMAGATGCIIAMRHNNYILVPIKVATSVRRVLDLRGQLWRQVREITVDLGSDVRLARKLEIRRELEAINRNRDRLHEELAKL

For the compound `O=NCc1ccc([N+](=O)[O-])o1`, the outcome in assay [1] was inactive. Moreover, the Potency entry (in assay [2]; with FAB9; with PC49) was “inactive” in each case.
Regarding `Cc1cccc(O)c1`, the Potency result in assay [3] was “inactive”.
As to `O[C@@H]([C@H](O)[C@@H](O)CBr)[C@@H](O)CBr`, the Potency result in [4], in assay [5], in [6] and in [3] was “inactive” each time. In addition, the result in assay [7] and in [8] was inactive.
For `CCC(=O)O[C@@H](OP(=O)(CCCCc1ccccc1)CC(=O)N1C[C@H](C2CCCCC2)C[C@H]1C(=O)O)C(C)C` (stereo partly specified), the result in [1] was inactive. The Potency entry (in [2]; in the assay with 3D7; in the assay on CP185; in the assay with CP250; in the assay on FAB9; in the assay on PC49) was “inactive” throughout. In addition, the Potency result in the assay with TAB113 is “inactive”.
Regarding `Cc1cc(CC(C)CC(C)(C)C)n(O)c(=O)c1` (stereo unspecified), the call in assay [1] was inactive. Besides, the Potency in the assay on 3D7 is 2 µM (active); in the assay on CP185, 1.12 µM (active); with CP250, 1.12 µM (active); in the assay on P93_24, 2.24 µM (active); with TAB113, 2.82 µM (active).
As for `CN1CC[C@H](CN2c3ccccc3Sc3ccccc32)C1`, the outcome in assay [1] was inactive. In addition, the results for the Potency (in assay [2]; in the assay on P93_24) were 36.1 µM (active) and 7.08 µM (active), respectively.
Consider `CCCCOCCO`, for which the Potency in [9] is more than 92 µM. Besides, the Potency result in assay [4], in assay [10], in assay [11], in assay [6], in assay [3] and in assay [12] was “inactive” in each case. For the same compound, the Potency result in assay [13] is “inactive”. Also, the result in assay [7] and in assay [8] was inactive.
Regarding `Cc1c(N=C=O)cccc1N=C=O`, the Potency in [9] was more than 92 µM. Besides, the Potency result in assay [4], in assay [11], in assay [6], in [3] and in assay [12] was “inactive” each time. The result in [7] and in assay [8] was inactive.
Regarding `COC(=O)c1ccc(C=O)cc1`, the Potency in assay [9] is more than 92 µM. In addition, the Potency entry in [4], in assay [5], in assay [11], in [6], in assay [3] and in assay [12] was “inactive” each time. In assay [13], the Potency entry was “inactive”. The outcome in assay [7] and in [8] was inactive.
`C1OCOCO1`: the Potency in assay [9] is more than 92 µM. In addition, the Potency result in assay [4], in [5], in [11], in [2], in [12] and in assay [13] was “inactive” throughout. Also, the Potency entry in the assay with 3D7, in the assay on CP185, in the assay on CP250, with FAB9, in the assay on P93_24 and with PC49 was “inactive” each time. Besides, the Potency entry in the assay on TAB113 was “inactive”. The outcome in [1] was inactive.
